Many of the other results were omitted from the sample, so hits are more common in it than they were.
BJeLR viab HTS = BJeLR cell viability loss, primary screen, luminescence, CellTiterGlo ATP; BJeLR fibroblasts viability, 48 h; HRASV12, hTERT and SV40 LT/ST transformed; actives 0.64% (n = 30,000); viability loss activity score, % (concentration not given with the values); in the data active = viability loss activity score above about 50%;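 note: higher score means fewer live cells and less ATP luminescence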
Shh pathway inh = Hedgehog pathway signaling inhibitors, primary screen, luminescence, Shh-LIGHT2 cells, Gli-luciferase; Shh-LIGHT2 Gli-luciferase reporter, 30 h; inhibition, % (concentration not given with the values); actives 2.1% (n = 22,000); AID 2313, 2010;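 active = mean inhibition across valid replicates above about 65%, limit read from the data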;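 note: pathway switched on by Shh-conditioned medium diluted 1 in 25 in low serum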
Starred values were filed as active, the others as inactive; ? = inconclusive; nt = no result shown.

SMILES	BJeLR viab HTS	Shh pathway inh
C[C@@H]1CN([C@H](C)CO)C(=O)c2cccc(NS(=O)(=O)c3cccs3)c2O[C@@H]1CN(C)Cc1ccc(Oc2ccccc2)cc1	2	16
N#C/C(=C/c1ccc(O)c(O)c1)C(=O)OC/C=C/c1ccccc1	-1	?
C[C@@H]1CN([C@@H](C)CO)C(=O)c2cccc(NC(=O)Nc3ccccc3)c2O[C@@H]1CN(C)S(=O)(=O)c1ccc(F)cc1	-3	-36
CC(=O)Nc1ccc(Br)c(C(F)(F)F)c1	4	-16
Cc1ccc(S(=O)(=O)/C=C/C#N)cc1	nt	98*
C[C@@H]1CN([C@@H](C)CO)C(=O)c2cccc(NC(=O)Nc3ccc(F)cc3)c2O[C@H]1CN(C)S(=O)(=O)c1ccc(Cl)cc1	-8	4
CC(C)NC(=O)c1ccc2c(c1)N(Cc1ccccc1F)C(=O)c1ccccc1S2(=O)=O	2	nt
CCCC(=O)N1CCc2cc(OC)c(OC)cc2C1COc1ccc(OC)cc1 (configuration not stated)	3	nt
Cc1ccc(CSc2ncnc3sc4c(c23)CCC4)cc1	-2	nt
Cc1sc(-c2ccc(-c3csnn3)cc2)nc1-c1ccccc1	4	nt
CSc1cccc(NC(=S)N(CCN2CCCCC2)Cc2ccco2)c1	-3	nt
N#C/C(=C\Nc1cccc(Cl)c1)S(=O)(=O)c1ccc(Cl)cc1	-1	?
Cc1noc(C)c1NC(=O)N(C)C[C@H]1Oc2c(NC(=O)c3cnccn3)cccc2C(=O)N([C@H](C)CO)C[C@@H]1C	-5	2
CC1=CC(C)(C)N(S(=O)(=O)c2ccc(C)cc2)c2ccccc21	57*	68*
COc1cccc2c1C(=O)c1c(O)c3c(c(O)c1C2=O)C[C@@](O)(C(C)=O)C[C@@H]3O[C@H]1C[C@H](N)[C@H](O)[C@H](C)O1	111*	99*
C=C(C)C(=O)O[C@H]1[C@H]2C(=C)C(=O)O[C@@H]2C[C@@H](C)/C=C/C(=O)[C@](C)(O)[C@@H]1OC(=O)C(=C)C	72*	3
Cn1c(SCc2ccc(C(F)(F)F)cc2)nnc1C(F)(F)F	-4	nt
CN(C)CCNC(=O)c1cc2c(s1)-c1ccc(Cl)cc1SC2	123*	nt
CCCc1c(C(=O)OCC)[nH]c2c1C(=O)CC(c1ccccc1)C2 (configuration not stated)	3	nt
CC1(C)CC(C)(c2ccccc2)c2cc(SC#N)ccc2N1 (configuration not stated)	-8	108*
C[C@@H]1CN([C@H](C)CO)C(=O)Cc2cc(NC(=O)Nc3ccc4c(c3)OCO4)ccc2O[C@@H]1CN(C)Cc1ccc2c(c1)OCO2	nt	72*
O=C(Nc1ccc([N+](=O)[O-])cc1Cl)c1cc(Cl)ccc1O	99*	88*
O[C@H]1C=C2CCN3Cc4cc5c(cc4C(C23)[C@@H]1O)OCO5 (some centres not stated)	39	99*
O=S(=O)(NCCCn1ccnc1)c1ccc2ccccc2c1	7	nt
COc1ccc(-c2cc(C(=O)Nc3cc(Cl)ccc3OC)c3ccccc3n2)cc1	2	nt
SMILES	BJeLR viab HTS	Shh pathway inh
COc1cc2c(cc1OC)CN(S(=O)(=O)c1c(C)nn(C)c1C)CC2	-8	nt
CCN(CC)C(=S)Sc1ncnc2sc3c(c12)CCCC3	-3	90*
Cc1noc(C)c1NC(=O)Nc1cccc2c1O[C@@H](CN(C)C(=O)Nc1ccc3c(c1)OCO3)[C@H](C)CN([C@H](C)CO)C2=O	4	2
C[C@@H]1CN([C@H](C)CO)C(=O)Cc2cc(NC(=O)Nc3ccccc3)ccc2O[C@H]1CN(C)Cc1ccc2c(c1)OCO2	nt	-48
Cc1ccc(S(C)(=O)=O)cc1	0	-22
Cc1ccc(C(=O)Cn2c3c(sc2=N)CCCC3)cc1	4	76*
CCn1cc(C(=O)NCCC(C)C)c2cc(OC)c(OC)cc2c1=O	4	nt
C[C@H](CO)N1C[C@H](C)[C@H](CN(C)C(=O)Nc2ccc(F)cc2)Oc2ccc(NC(=O)Nc3ccc(F)cc3)cc2C1=O	nt	107*
Cc1ccc(S(=O)(=O)N(C)C[C@H]2Oc3c(NC(=O)Nc4ccccc4)cccc3C(=O)N([C@H](C)CO)C[C@H]2C)cc1	-3	32
COc1ccc(CC(=O)N(CC#N)CC#N)cc1OC	-3	-6
O=C(CSc1nsc(SCC(=O)c2ccccc2)n1)c1ccccc1	1	nt
N#Cc1c(-c2ccccc2)cc(-c2cccs2)nc1SCS(=O)Cc1ccccc1 (configuration not stated)	-7	nt
COc1ccc(NC(=O)Nc2cccc3c2O[C@@H](CN(C)S(=O)(=O)c2ccc(C)cc2)[C@@H](C)CN([C@H](C)CO)C3=O)cc1	-5	94*
C[C@H]1CN([C@@H](C)CO)C(=O)Cc2cc(NC(=O)CCN3CCOCC3)ccc2O[C@@H]1CN(C)Cc1ccc(-c2ccccc2)cc1	nt	65*
C[C@@H]1CN([C@H](C)CO)C(=O)c2cccc(NC(=O)Nc3ccc(F)cc3)c2O[C@@H]1CN(C)C(=O)Nc1cccc2ccccc12	-8	-126
